Results as given in the supplement of paper PMC10849652.
About 7,900 targets were measured; listed, in parts, are those with a hit and a random draw of the rest. About 0.6% of all pairs of compound and target were hits. Unmarked numbers belong to inactive results.

Assays:
Assay in all cases: log2 fold change, soluble protein after heating vs DMSO (PISA); higher = thermal stabilisation; K562 cells, 10 uM, 30 min; active = over 0.2 and 3.5 SD of the protein, either way, in both replicates (recomputed)
[1] = compound: COC1=CC=C(C=C1)CN2C=CC3=C2C=C(C=C3)C(=O)NO
Summary of the method: (§1)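 Thermal stability values are relative to control samples and come from duplicates. They are expressed as log2 fold changes. For measurement, K562 cells (2×10^6 cells/mL) received 10 μM compound for 30 min, and aliquots were heated for 3 min over 48°C-58°C, pooled, and extracted at 4°C in PBS with 0.5% NP-40. Soluble protein, the supernatant after 21,000xg for 90 min, was quantified by TMTpro 16plex LC-MS/MS with equalised channel sums.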

filanesib = compound: CON(C)C(=O)N1N=C(c2cc(F)ccc2F)S[C@@]1(CCCN)c1ccccc1 [filanesib]
Summary of the method: as §1

zotarolimus = compound: CO[C@H]1C[C@@H]2CC[C@@H](C)[C@@](O)(O2)C(=O)C(=O)N2CCCC[C@H]2C(=O)O[C@H]([C@H](C)C[C@@H]2CC[C@H](n3cnnn3)[C@H](OC)C2)CC(=O)[C@H](C)/C=C(\C)[C@@H](O)[C@@H](OC)C(=O)[C@H](C)C[C@H](C)/C=C/C=C/C=C/1C [zotarolimus]
Summary of the method: as §1

idasanutlin = compound: COc1cc(C(=O)O)ccc1NC(=O)[C@@H]1N[C@@H](CC(C)(C)C)[C@](C#N)(c2ccc(Cl)cc2F)[C@H]1c1cccc(Cl)c1F [idasanutlin]
Summary of the method: as §1

alisertib = compound: COc1cc(Nc2ncc3c(n2)-c2ccc(Cl)cc2C(c2c(F)cccc2OC)=NC3)ccc1C(=O)O [alisertib]
Summary of the method: as §1

[2] = compound: COc1cc2nc(-c3cc(F)ccc3O)nc(N[C@@H]3CNC[C@H]3C(C)(C)O)c2cc1OC
Summary of the method: as §1

[3] = compound: COc1cccc2cc(-c3nc([C@H]4CC[C@H](C(=O)O)CC4)n4ncnc(N)c34)[nH]c12
Summary of the method: as §1

lapatinib = compound: CS(=O)(=O)CCNCc1ccc(-c2ccc3ncnc(Nc4ccc(OCc5cccc(F)c5)c(Cl)c4)c3c2)o1 [lapatinib]
Summary of the method: as §1

pictilisib = compound: CS(=O)(=O)N1CCN(Cc2cc3nc(-c4cccc5[nH]ncc45)nc(N4CCOCC4)c3s2)CC1 [pictilisib]
Summary of the method: as §1

gefitinib = compound: COc1cc2ncnc(Nc3ccc(F)c(Cl)c3)c2cc1OCCCN1CCOCC1 [gefitinib]
Summary of the method: as §1

Sequence of UniProt Q9UEY8 (Q9UEY8 whole entry, looked up): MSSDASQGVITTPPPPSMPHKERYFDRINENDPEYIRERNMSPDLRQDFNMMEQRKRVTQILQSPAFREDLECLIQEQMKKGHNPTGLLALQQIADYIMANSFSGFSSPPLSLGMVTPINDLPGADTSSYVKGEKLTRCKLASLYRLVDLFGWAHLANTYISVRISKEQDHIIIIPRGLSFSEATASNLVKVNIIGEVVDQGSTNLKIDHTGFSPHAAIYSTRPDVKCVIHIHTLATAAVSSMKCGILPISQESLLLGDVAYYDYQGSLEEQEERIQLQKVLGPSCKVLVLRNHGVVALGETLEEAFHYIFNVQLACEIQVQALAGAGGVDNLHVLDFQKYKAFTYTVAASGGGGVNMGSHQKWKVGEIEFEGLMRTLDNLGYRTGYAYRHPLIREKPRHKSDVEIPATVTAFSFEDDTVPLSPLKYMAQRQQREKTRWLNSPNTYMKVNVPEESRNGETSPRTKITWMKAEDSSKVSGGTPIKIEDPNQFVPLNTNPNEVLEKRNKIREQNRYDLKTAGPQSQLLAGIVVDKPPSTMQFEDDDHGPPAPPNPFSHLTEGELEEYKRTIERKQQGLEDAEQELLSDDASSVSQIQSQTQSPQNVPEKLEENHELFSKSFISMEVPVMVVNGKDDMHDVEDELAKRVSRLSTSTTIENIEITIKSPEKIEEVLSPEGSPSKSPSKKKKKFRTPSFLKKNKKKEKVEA
Sequence of UniProt Q4L235 (Q4L235 whole entry, looked up): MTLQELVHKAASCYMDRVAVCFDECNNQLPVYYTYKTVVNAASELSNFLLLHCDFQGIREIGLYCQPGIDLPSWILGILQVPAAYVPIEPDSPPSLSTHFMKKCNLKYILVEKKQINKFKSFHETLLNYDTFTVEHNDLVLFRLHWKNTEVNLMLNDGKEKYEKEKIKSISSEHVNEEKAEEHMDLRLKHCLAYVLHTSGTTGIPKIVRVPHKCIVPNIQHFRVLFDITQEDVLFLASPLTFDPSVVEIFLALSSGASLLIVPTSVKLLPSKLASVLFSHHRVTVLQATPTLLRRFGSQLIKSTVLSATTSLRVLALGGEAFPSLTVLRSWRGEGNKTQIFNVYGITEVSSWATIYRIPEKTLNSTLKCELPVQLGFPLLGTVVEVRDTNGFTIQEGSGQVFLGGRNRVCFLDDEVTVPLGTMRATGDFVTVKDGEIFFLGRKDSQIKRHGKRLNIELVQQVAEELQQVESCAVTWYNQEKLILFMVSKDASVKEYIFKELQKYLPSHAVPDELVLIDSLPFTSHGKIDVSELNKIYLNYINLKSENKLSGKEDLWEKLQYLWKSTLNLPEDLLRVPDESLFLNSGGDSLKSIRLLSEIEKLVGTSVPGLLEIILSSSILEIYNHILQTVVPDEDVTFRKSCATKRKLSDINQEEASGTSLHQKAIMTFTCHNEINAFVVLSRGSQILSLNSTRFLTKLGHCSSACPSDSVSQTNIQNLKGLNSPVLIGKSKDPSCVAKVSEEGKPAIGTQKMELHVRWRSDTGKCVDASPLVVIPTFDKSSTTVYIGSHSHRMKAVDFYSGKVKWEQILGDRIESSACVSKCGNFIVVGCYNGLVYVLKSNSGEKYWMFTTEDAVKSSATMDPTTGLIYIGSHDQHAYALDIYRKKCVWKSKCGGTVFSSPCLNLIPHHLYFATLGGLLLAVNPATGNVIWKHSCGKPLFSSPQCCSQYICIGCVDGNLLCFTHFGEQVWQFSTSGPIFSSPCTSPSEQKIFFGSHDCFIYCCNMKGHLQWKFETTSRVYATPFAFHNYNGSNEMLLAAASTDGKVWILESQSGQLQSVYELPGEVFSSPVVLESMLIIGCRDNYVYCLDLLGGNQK
Sequence of UniProt Q9Y2Y0 (Q9Y2Y0 whole entry, looked up): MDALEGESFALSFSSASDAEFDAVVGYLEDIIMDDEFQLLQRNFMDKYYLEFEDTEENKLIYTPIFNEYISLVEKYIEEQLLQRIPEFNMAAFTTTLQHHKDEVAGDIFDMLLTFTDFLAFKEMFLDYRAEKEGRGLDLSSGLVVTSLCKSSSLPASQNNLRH
Sequence of UniProt Q06481 (Q06481 whole entry, looked up): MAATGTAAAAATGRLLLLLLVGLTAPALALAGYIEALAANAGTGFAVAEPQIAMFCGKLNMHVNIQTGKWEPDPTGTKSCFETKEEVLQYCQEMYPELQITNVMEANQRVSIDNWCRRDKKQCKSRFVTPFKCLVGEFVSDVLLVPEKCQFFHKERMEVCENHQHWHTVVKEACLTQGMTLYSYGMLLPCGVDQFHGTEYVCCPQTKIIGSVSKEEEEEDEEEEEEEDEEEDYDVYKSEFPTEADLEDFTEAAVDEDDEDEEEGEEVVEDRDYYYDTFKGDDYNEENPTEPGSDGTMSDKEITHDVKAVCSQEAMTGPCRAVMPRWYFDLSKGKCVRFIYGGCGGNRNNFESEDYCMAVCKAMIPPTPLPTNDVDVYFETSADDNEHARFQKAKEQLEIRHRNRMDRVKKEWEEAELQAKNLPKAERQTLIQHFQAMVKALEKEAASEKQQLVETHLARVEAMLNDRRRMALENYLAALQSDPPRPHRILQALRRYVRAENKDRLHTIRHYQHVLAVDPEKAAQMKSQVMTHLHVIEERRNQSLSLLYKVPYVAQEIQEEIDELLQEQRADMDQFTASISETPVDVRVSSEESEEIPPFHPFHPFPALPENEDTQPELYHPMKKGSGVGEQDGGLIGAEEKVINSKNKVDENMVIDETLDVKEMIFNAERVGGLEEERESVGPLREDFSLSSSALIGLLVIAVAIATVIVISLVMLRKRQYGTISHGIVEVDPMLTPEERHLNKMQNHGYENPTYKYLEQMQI
Sequence of UniProt P78363 (P78363 whole entry, looked up): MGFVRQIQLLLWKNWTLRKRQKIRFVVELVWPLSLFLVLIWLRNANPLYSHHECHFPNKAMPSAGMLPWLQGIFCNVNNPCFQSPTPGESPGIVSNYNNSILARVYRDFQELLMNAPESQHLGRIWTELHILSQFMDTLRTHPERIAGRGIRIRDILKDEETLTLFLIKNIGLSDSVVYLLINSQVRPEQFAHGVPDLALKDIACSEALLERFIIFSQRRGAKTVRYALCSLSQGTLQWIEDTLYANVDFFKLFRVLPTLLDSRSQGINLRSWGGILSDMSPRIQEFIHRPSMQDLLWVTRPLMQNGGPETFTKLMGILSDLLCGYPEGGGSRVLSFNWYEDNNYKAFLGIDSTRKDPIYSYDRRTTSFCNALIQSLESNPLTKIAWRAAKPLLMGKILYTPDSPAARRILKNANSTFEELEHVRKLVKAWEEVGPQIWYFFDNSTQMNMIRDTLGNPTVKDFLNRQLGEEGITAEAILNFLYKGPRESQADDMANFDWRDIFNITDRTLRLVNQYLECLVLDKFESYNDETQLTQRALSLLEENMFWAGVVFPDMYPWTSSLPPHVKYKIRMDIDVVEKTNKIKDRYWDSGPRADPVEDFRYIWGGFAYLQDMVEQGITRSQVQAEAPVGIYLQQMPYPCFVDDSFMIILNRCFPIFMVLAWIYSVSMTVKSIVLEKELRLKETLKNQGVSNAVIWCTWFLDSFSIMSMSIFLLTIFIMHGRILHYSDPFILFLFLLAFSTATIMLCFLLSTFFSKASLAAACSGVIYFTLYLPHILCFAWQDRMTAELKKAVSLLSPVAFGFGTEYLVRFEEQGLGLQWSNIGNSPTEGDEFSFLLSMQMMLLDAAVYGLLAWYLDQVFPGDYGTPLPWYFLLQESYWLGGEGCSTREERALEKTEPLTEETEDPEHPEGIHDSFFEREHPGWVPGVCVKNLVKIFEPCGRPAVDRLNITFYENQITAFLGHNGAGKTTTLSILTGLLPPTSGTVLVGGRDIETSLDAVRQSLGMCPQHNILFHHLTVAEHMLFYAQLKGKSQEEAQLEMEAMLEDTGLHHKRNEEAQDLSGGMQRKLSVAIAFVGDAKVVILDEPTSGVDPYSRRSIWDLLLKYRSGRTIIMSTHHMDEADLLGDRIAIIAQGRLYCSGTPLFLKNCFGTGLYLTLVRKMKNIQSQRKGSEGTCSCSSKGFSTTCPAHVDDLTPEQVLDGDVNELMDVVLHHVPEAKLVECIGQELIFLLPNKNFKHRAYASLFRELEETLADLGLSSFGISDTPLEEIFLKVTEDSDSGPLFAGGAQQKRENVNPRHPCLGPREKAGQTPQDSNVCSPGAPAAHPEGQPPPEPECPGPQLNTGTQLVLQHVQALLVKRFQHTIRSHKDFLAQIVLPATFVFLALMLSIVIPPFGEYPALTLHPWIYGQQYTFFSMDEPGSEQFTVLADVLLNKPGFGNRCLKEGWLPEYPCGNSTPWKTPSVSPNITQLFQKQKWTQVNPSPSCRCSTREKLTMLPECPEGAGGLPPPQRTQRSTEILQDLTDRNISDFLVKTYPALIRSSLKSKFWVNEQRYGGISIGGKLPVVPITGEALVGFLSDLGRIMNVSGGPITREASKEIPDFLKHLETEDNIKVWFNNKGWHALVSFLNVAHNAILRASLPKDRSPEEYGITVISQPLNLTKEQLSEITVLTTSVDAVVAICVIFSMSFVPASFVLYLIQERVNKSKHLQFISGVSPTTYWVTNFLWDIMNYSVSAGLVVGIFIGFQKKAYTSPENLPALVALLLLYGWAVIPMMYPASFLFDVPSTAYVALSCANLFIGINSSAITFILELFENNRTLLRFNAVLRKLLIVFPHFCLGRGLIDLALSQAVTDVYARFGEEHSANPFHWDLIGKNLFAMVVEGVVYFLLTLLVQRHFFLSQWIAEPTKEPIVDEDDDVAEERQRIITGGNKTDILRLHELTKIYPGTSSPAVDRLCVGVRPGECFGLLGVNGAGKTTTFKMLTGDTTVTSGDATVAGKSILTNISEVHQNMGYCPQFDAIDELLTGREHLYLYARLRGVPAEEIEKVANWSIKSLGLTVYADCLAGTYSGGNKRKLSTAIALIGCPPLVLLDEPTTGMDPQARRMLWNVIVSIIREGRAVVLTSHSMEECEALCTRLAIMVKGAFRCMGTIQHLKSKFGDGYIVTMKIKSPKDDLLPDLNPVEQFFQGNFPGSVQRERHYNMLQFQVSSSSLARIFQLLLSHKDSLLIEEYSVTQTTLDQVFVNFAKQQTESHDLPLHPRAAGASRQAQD

| Target | log2 fold change [1] | log2 fold change (filanesib) | log2 fold change (zotarolimus) | log2 fold change (idasanutlin) | log2 fold change (alisertib) | log2 fold change [2] | log2 fold change [3] | log2 fold change (lapatinib) | log2 fold change (pictilisib) | log2 fold change (gefitinib) |
| --- | --- | --- | --- | --- | --- | --- | --- | --- | --- | --- |
| ALKBH4 (UniProt Q9NXW9) | -0.203 | -0.036 | 0.06 | -0.036 | 0.086 | -0.058 | 0.014 | -0.023 | 0.106 |  |
| ADD2 (UniProt P35612) | 0.047 | 0.015 | -0.011 | 0.009 | -0.081 | 0.065 | 0.02 | -0.026 | 0.009 | 0.003 |
| ADH5 (UniProt P11766) | -0.002 | -0.053 | 0.008 | -0.037 | -0.039 | 0.011 | 0.058 | -0.03 | 0 | -0.007 |
| ARL6IP4 (UniProt Q66PJ3) | -0.025 | 0.023 | 0.014 | 0.172 | -0.053 | 0.002 | 0.05 | -0.023 | -0.007 | -0.039 |
| ABCA4 (UniProt P78363) | 0.394 | 0.076 | 0.031 | -0.02 | -0.071 |  | -0.007 |  | 0.135 | 0.014 |
| ADD3 isoform 2 (UniProt Q9UEY8) | -0.022 | -0.025 | 0.186 | -0.276 | -0.042 | 0.094 | -0.003 | -0.028 | 0.125 |  |
| APLP2 (UniProt Q06481) | 0.036 | 0.219 (active) | 0.002 | 0.058 | -0.039 | 0.038 | -0.04 | 0.09 | 0.091 | 0.106 |
| BRIP1 (UniProt Q9BX63) | 0.072 | 0.098 | 0.061 | -0.14 |  | 0.126 |  | 0.003 | 0.067 | 0.047 |
| BRD8 isoform 2 (UniProt Q9H0E9) | -0.201 | 0.042 | 0.027 | -0.027 |  | -0.113 |  | 0.019 | 0.06 |  |
| APOBEC3G (UniProt Q9HC16) | -0.012 | 0.066 |  | 0.039 | -0.092 | 0.047 | -0.053 | 0.046 |  | -0.074 |
| BRAF (UniProt P15056) | -0.031 | -0.05 | -0.004 | -0.047 | 0.007 | -0.076 | 0.015 |  | -0.061 | 0.012 |
| ARL2BP (UniProt Q9Y2Y0) | 0.287 | -0.061 | 0.062 | -0.012 | -0.074 | -0.049 | 0.02 | -0.025 | 0.098 | 0.028 |
| BRD3 (UniProt Q15059) | 0.027 | 0.297 | -0.077 | -0.012 | -0.035 | 0.086 | -0.002 | -0.057 | 0.081 | 0.227 |
| BCLAF1 (UniProt Q9NYF8) | -0.107 | 0.103 | 0.068 | 0.127 | 0.074 | -0.215 | 0.033 | 0.101 | -0.109 | 0.01 |
| ATP1B3 (UniProt P54709) | 0.082 | 0.073 | -0.034 | 0.014 | -0.032 | 0.034 | 0.092 | -0.051 | -0.012 | 0.025 |
| AP2S1 (UniProt P53680) | -0.031 | 0.037 | 0.013 | -0.033 | -0.159 | 0.023 | -0.061 | -0.022 | -0.023 | 0.017 |
| BLOC1S3 (UniProt Q6QNY0) | -0.013 | -0.066 | -0.014 | -0.149 | 0.005 | -0.018 | 0.058 | -0.007 | 0.126 | 0.048 |
| ANKRD29 (UniProt Q8N6D5) | 0.339 | -0.122 | 0.011 | -0.077 | -0.044 | 0.279 | -0.08 | -0.126 | 0.177 | -0.066 |
| AP2M1 (UniProt C9JTK4) | 0.016 | 0.132 | -0.203 | 0.224 | -0.177 |  | 0.123 |  |  | 0.005 |
| AURKA (UniProt O14965) | 0.021 | 0.009 | -0.021 | -0.095 | 1.36 (active) | 0.048 | 0.01 | 0.025 | 0.055 | -0.03 |
| ADAM15 (UniProt Q13444) | -0.159 | 0.065 | -0.206 | -0.083 |  | 0.078 |  | 0 | -0.045 | -0.029 |
| BDH2 (UniProt Q9BUT1) | 0.022 | -0.007 | 0.098 | -0.039 | 0.071 | 0.065 | -0.001 | 0.012 | 0.007 |  |
| ARGLU1 (UniProt Q9NWB6) | 0.066 | 0.207 | 0.025 | 0.171 | -0.13 | 0.05 | 0.031 | 0.062 | -0.027 | 0.212 |
| ABCA3 (UniProt Q99758) | -0.044 | 0.062 | 0.03 | -0.021 |  | 0.147 |  | -0.084 | 0.01 |  |
| ATP11A (UniProt P98196) | -0.027 | 0.036 | 0.011 | 0.004 | 0.23 | 0.026 | 0.015 | -0.033 | 0.007 | 0.057 |
| BRD2 isoform 2 (UniProt P25440) | -0.174 | -0.11 | -0.361 | 0.072 |  | 0.214 |  | 0.005 | 0.016 |  |
| AASDH (UniProt Q4L235) | -0.13 | -0.01 | -0.221 |  | -0.141 | 0.041 | 0.207 | 0.063 | 0.093 | -0.143 |
| ACP2 (UniProt P11117) | -0.034 | -0.121 | -0.016 | -0.026 | 0.036 | -0.002 | 0.053 | 0.038 | -0.031 | 0.001 |
